One assay deals with T1, Her1-GFP homodimer (zebrafish (Danio rerio), UniProt Q90463 1-328).
T1 sequence: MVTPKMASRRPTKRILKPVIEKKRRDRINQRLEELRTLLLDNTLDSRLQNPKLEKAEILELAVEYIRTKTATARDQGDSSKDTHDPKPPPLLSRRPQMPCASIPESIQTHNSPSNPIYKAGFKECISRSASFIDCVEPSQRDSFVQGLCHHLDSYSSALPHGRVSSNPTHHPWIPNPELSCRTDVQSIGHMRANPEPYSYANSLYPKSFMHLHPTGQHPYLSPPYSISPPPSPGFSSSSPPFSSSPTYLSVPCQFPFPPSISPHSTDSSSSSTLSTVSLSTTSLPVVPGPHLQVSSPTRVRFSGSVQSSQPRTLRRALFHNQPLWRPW
The assay is described as follows: MITOMI; PPARgamma-mCherry co-present (non-interacting control); TnT SP6 wheat germ expression extract on MITOMI chip, 3 h at room temperature; salt and pH not stated; PBS used for washing; high values mean tight binding. Conditions: protein: ivt; tags: C-terminal GFP; chain copies: 2; label: Cy5; dsDNA, one strand shown.

The target in assay [1] is T2, Her7 (coupled to chip, Fig 2D);Hes6-mCherry (zebrafish (Danio rerio);zebrafish …, UniProt Q9I9K1;Q6P0J1 1-206;1-226, |).
T2 sequence 1: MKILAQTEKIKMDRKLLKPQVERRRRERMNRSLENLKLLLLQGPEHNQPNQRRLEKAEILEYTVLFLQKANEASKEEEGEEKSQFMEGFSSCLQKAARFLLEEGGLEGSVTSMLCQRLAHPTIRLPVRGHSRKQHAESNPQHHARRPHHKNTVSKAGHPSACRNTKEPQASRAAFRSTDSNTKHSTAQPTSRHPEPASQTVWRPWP
T2 sequence 2: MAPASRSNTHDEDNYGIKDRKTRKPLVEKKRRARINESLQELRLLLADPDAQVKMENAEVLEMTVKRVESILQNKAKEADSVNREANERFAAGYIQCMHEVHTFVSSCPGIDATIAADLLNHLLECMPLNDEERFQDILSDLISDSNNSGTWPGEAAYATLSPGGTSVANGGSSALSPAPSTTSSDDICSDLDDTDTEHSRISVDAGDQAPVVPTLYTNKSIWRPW
The assay is described as follows: MITOMI; Her7:Hes6 heterodimer, Her7 coupled to chip and Hes6-mCherry in solution; TnT SP6 wheat germ expression extract on MITOMI chip, 3 h at room temperature; salt and pH not stated; PBS used for washing; high values mean tight binding. The conditions noted are these: protein: ivt;ivt; copies: 1;1; label: Cy5; dsDNA, one strand shown.

Consider AGACACGCGCTA, for which the binding signal is 0.118 ± 0.00385 relative affinity (strongest site = 1) with Her1-GFP homodimer and 0.2749 ± 0.00267 relative affinity (strongest site = 1) in assay [1].
On the same counts, the results for TCCCACGGGATT are 0.0209 ± 0.00257 relative affinity (strongest site = 1) and 0.0207 ± 0.00168 relative affinity (strongest site = 1).
Consider CAGCGCGTGTGC, for which the binding signal in the assay with Her1-GFP homodimer was 0.057 ± 0.0015 relative affinity (strongest site = 1); in assay [1] it was 0.179 ± 0.00225 relative affinity (strongest site = 1).
For TGCCGCGTGCCG the same measures were 0.216 ± 0.0104 relative affinity (strongest site = 1) and 0.369 ± 0.00323 relative affinity (strongest site = 1).
For CTGCTCGTGCTT the same measures were 0.0197 ± 0.00116 relative affinity (strongest site = 1) and 0.103 ± 0.00315 relative affinity (strongest site = 1).
On the same counts, the results for CGACACGTGCTC are 0.416 ± 0.00933 relative affinity (strongest site = 1) and 0.638 ± 0.0296 relative affinity (strongest site = 1).
Regarding CGACACGCGGTG, the values for the binding signal (with Her1-GFP homodimer; in assay [1]) were 0.0408 ± 0.00225 relative affinity (strongest site = 1) and 0.0849 ± 0.00174 relative affinity (strongest site = 1), respectively.
For TTCCACGAGAAA the same measures were 0.0129 ± 0.000672 relative affinity (strongest site = 1) and 0.0286 ± 0.00127 relative affinity (strongest site = 1).
On the same counts, the results for AAGCACGTGATC are 0.0423 ± 0.00127 relative affinity (strongest site = 1) and 0.0912 ± 0.0018 relative affinity (strongest site = 1).
On the same counts, the results for CATCACGTGAAA are 0.018 ± 0.00636 relative affinity (strongest site = 1) and 0.0344 ± 0.00348 relative affinity (strongest site = 1).
As for GCCCACGGGCCC, the values for the binding signal (in the assay with Her1-GFP homodimer; in assay [1]) were 0.144 ± 0.0313 relative affinity (strongest site = 1) and 0.0279 ± 0.00171 relative affinity (strongest site = 1), respectively.
For CAGCACGTGTCT the same measures were 0.456 ± 0.0098 relative affinity (strongest site = 1) and 0.679 ± 0.014 relative affinity (strongest site = 1).
On the same counts, the results for CTCCTCGTGTTG are 0.0177 ± 0.000557 relative affinity (strongest site = 1) and 0.0605 ± 0.00276 relative affinity (strongest site = 1).
For TTCCACGGGTCT the same measures were 0.0411 ± 0.00212 relative affinity (strongest site = 1) and 0.0587 ± 0.00207 relative affinity (strongest site = 1).
With GTTCACGTGTGC, the binding signal with Her1-GFP homodimer was 0.0341 ± 0.00138 relative affinity (strongest site = 1); in assay [1], 0.102 ± 0.00486 relative affinity (strongest site = 1).
For GCGCTCGTGCGC the same measures were 0.0291 ± 0.00508 relative affinity (strongest site = 1) and 0.0861 ± 0.00202 relative affinity (strongest site = 1).
Take AGCCACGTGGCT: the binding signal with Her1-GFP homodimer is 0.57 ± 0.0193 relative affinity (strongest site = 1); in assay [1], 0.347 ± 0.00813 relative affinity (strongest site = 1).
For CTGCACGTGCAT the same measures were 0.0391 ± 0.00232 relative affinity (strongest site = 1) and 0.158 ± 0.00223 relative affinity (strongest site = 1).
On the same counts, the results for AGGCGCGTGGTG are 0.077 ± 0.00506 relative affinity (strongest site = 1) and 0.157 ± 0.00403 relative affinity (strongest site = 1).
Regarding TATCTCGTGCTG, the binding signal in the assay with Her1-GFP homodimer was 0.029 ± 0.0011 relative affinity (strongest site = 1); in assay [1], 0.0758 ± 0.00824 relative affinity (strongest site = 1).
For GGTCGCGTGTGC, the binding signal was 0.181 ± 0.0115 relative affinity (strongest site = 1) with Her1-GFP homodimer and 0.182 ± 0.00317 relative affinity (strongest site = 1) in assay [1].
For CGGCGCGTGCCA the same measures were 0.73 ± 0.0316 relative affinity (strongest site = 1) and 0.959 ± 0.0356 relative affinity (strongest site = 1).
On the same counts, the results for CCGCGCGTGCCA are 0.279 ± 0.0129 relative affinity (strongest site = 1) and 0.516 ± 0.0179 relative affinity (strongest site = 1).
On the same counts, the results for TGACGCGTGTGA are 0.118 ± 0.00595 relative affinity (strongest site = 1) and 0.387 ± 0.0053 relative affinity (strongest site = 1).
CAACACGGGGTG: the binding signal with Her1-GFP homodimer is 0.026 ± 0.00978 relative affinity (strongest site = 1); in assay [1], 0.0311 ± 0.0032 relative affinity (strongest site = 1).
On to GTTCGCGTGTGC, for which the figures for the binding signal (in the assay with Her1-GFP homodimer; in assay [1]) were 0.0452 ± 0.00123 relative affinity (strongest site = 1) and 0.1 ± 0.00206 relative affinity (strongest site = 1), respectively.
For CTCCACGTGCCC the same measures were 0.269 ± 0.00665 relative affinity (strongest site = 1) and 0.297 ± 0.00926 relative affinity (strongest site = 1).
On the same counts, the results for TGGCACGTGTCC are 1 ± 0.0321 relative affinity (strongest site = 1) and 1 ± 0.0512 relative affinity (strongest site = 1).
On the same counts, the results for TTGCTCGTGCTT are 0.0235 ± 0.00192 relative affinity (strongest site = 1) and 0.109 ± 0.00195 relative affinity (strongest site = 1).
In the case of GTTCTCGTGTTT, the values for the binding signal (with Her1-GFP homodimer; in assay [1]) were 0.0171 ± 0.0014 relative affinity (strongest site = 1) and 0.0265 ± 0.0016 relative affinity (strongest site = 1), respectively.
On the same counts, the results for TGTCGCGTGCCA are 0.597 ± 0.0246 relative affinity (strongest site = 1) and 0.531 ± 0.00964 relative affinity (strongest site = 1).
For TTGCACGTGTAC the same measures were 0.0556 ± 0.0021 relative affinity (strongest site = 1) and 0.178 ± 0.00237 relative affinity (strongest site = 1).
On the same counts, the results for AAACACGAGCCA are 0.0562 ± 0.00247 relative affinity (strongest site = 1) and 0.208 ± 0.00306 relative affinity (strongest site = 1).
Regarding GTACACGTGGCG, the binding signal with Her1-GFP homodimer was 0.237 ± 0.00793 relative affinity (strongest site = 1); in assay [1], 0.275 ± 0.00281 relative affinity (strongest site = 1).
Regarding ATACACAGTGCGC, the binding signal was 0.0128 ± 0.000425 relative affinity (strongest site = 1) with Her1-GFP homodimer and 0.0208 ± 0.0021 relative affinity (strongest site = 1) in assay [1].
For GGGCGCGTGCCG, the binding signal is 0.576 ± 0.0101 relative affinity (strongest site = 1) with Her1-GFP homodimer and 0.748 ± 0.021 relative affinity (strongest site = 1) in assay [1].
On the same counts, the results for TGCCGCGTGCAC are 0.033 ± 0.00214 relative affinity (strongest site = 1) and 0.163 ± 0.00188 relative affinity (strongest site = 1).
Take CAGCGCGTGCCT: the results for the binding signal (with Her1-GFP homodimer; in assay [1]) were 0.227 ± 0.0107 relative affinity (strongest site = 1) and 0.4636 ± 0.00426 relative affinity (strongest site = 1), respectively.
For the sequence TCACACCTGTGCAG, the binding signal in assay [1] is 0.02 ± 0.00133 relative affinity (strongest site = 1).
As to AGCCTCGTGTAA, the results for the binding signal (with Her1-GFP homodimer; in assay [1]) were 0.0363 ± 0.00627 relative affinity (strongest site = 1) and 0.0516 ± 0.00244 relative affinity (strongest site = 1), respectively.
Regarding GGGCACGTGCGC, the binding signal is 0.406 ± 0.00899 relative affinity (strongest site = 1) with Her1-GFP homodimer and 0.542 ± 0.0166 relative affinity (strongest site = 1) in assay [1].
On the same counts, the results for GCCCACGCGCCG are 0.119 ± 0.00729 relative affinity (strongest site = 1) and 0.168 ± 0.00251 relative affinity (strongest site = 1).
For ATCCACGTGTCC the same measures were 0.303 ± 0.0145 relative affinity (strongest site = 1) and 0.256 ± 0.00386 relative affinity (strongest site = 1).

(Values after publication PMC3404119, “Topology and Dynamics of the Zebrafish Segmentation Clock Core Circuit”.)
